Activity calls are given as the source filed them.
Assays:
[1] = binders of probe aFSTL3 on microarray, primary screen, stem cell growth factor project, biochemical, small-molecule microarray, fluorescence 635/667 (AID 1064); details: higher = more signal;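 note: measures binding of the biotinylated anti-FSTL3 antibody to printed compounds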
[2] = binders from COS7 lysate, DM2A8 probe, primary screen, torsin A project, cell lysate, small-molecule microarray, fluorescence 635/667 (AID 1065); details: higher = more signal, COS7 lysate expressing mutant human TOR1A
[3] = binders of probe aFGF2 on microarray, primary screen, stem cell growth factor project, biochemical, small-molecule microarray, fluorescence 635/667 (AID 1067); details: higher = more signal;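 note: measures binding of biotinylated aFGF2 protein to printed compounds on slides; z-score merges feature fluorescence and signal-to-noise across triplicate slides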
[4] = binders of probe aFGF10 on microarray, primary screen, stem cell growth factor project, biochemical, small-molecule microarray, fluorescence 635/667 (AID 1071); details: higher = more signal;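 note: score merges 667 nm spot intensity and signal to noise from triplicate slides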
[5] = biological target: Neurogenic locus notch homolog protein 2 (Homo sapiens) (UniProt Q04721); test: Notch2 binders on small-molecule microarrays, primary screen, biochemical, small-molecule microarray, 635 nm fluorescence, stem cell growth factors (AID 1073); details: Notch2 binding, higher = more signal
[6] = biological target: Pro-neuregulin-1, membrane-bound isoform (Homo sapiens) (UniProt Q02297); test: NRG1 binders on small-molecule microarrays, primary screen, psychiatric disease protein project, biochemical, small-molecule microarray, fluorescence 635/667 (AID 1075); details: NRG1 binding, 635 nm fluorescence, higher = more signal;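 note: score combines 667 nm spot fluorescence with signal to noise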
[7] = tested on: Neuregulin-1 EGF-like domain; test: binders of neuregulin-1 EGF-like domain, primary screen, biochemical, small-molecule microarray, 635 nm fluorescence (AID 1081); details: small-molecule microarray binding, higher = more signal;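 note: binding of the protein to compounds printed on small-molecule microarray slides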
[8] = FRG1 promoter luciferase signal modulators, primary screen, FRG1 inhibition for FSHD, cell-based, C2C12 myotubes, firefly/Renilla luciferase, luminescence (AID 1084); details: higher = more signal, called active from +8 up or from −8 down
[9] = binders of probe aFST on microarray, primary screen, stem cell growth factor project, biochemical, small-molecule microarray, fluorescence 635/667 (AID 1086); details: higher = more signal;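 note: score merges 667 nm fluorescence with signal-to-noise of each printed compound spot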
[10] = binders of probe aHhip on microarray, primary screen, stem cell growth factor project, biochemical, small-molecule microarray, fluorescence 635/667 (AID 1087); details: higher = more signal;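 note: score merges spot fluorescence at 667nm with spot signal to noise ratio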
[11] = tested on: PRMT1 (protein arginine N-methyltransferase 1); test: PRMT1 binders on small-molecule microarrays, primary screen, biochemical, small-molecule microarray, 635 nm fluorescence (AID 1088); details: small-molecule microarray binding, higher = more signal;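 note: binding of Prmt1 protein to compounds spotted on small-molecule microarray slides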
[12] = yeast growth modulation, basal conditions, primary screen, YJM789 clinical isolate, OD600, 24 h (AID 1089);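 note: growth of clinical yeast isolate S. cerevisiae YJM 789 seeded 1000 cells per well; test concentration not given here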; details: S. cerevisiae YJM789 growth, higher = more signal, called active from +8 up or from −8 down
[13] = fission yeast growth modulation, primary screen, strain 972, OD600, 24 h, no modulator (AID 1090);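 note: basal condition with compound alone and no growth modifier present; test concentration not given here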; details: S. pombe 972 growth, higher = more signal, called active from +8 up or from −8 down
[14] = S. cerevisiae growth modulation with rapamycin, primary screen, strain BY4716, OD600, 96 h (AID 1091); details: higher = more signal, called active from +8 up or from −8 down; note: test concentration not given here
[15] = biological target: Torsin-1A-interacting protein 2 (Homo sapiens) (UniProt Q8NFQ8); test: LULL1 binders on small-molecule microarray, primary screen, cell lysate, human LULL1 lysate, 635/667 nm fluorescence (AID 1092); details: hLULL1 lysate binding, 635 nm fluorescence, higher = more signal;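 note: probe is lysate of COS7 cells overexpressing human LULL1; score merges per-feature 667 nm fluorescence with signal-to-noise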
[16] = E. coli growth modulation, two-sided OD650, primary screen, E. coli filamentation project, strain DRC41, 24 h (AID 1093); details: OD650, 24 h, higher = more signal, called active from +8 up or from −8 down;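 note: MC1000 strain lacking acrAB efflux and sulA so SOS filamentation is blocked; test concentration not given here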
[17] = small-molecule microarray binders of probe aLefty2, primary screen, biochemical, biotinylated probe, 635/667 nm fluorescence (AID 1094); details: higher = more signal;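 note: score merges spot fluorescence near 667 nm with spot signal-to-noise ratio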
[18] = tested on: Noggin (protein binding on small-molecule microarray); test: Noggin binders on small-molecule microarray, primary screen, biochemical, 635/667 nm fluorescence (AID 1095); details: 635 nm fluorescence, higher = more signal;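 note: score merges 667 nm feature fluorescence with signal to noise over triplicate slides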
[19] = biological target: Neurogenic locus notch homolog protein 3 (Homo sapiens) (UniProt Q9UM47); test: NOTCH3 binders on small-molecule microarray, primary screen, biochemical, 635/667 nm fluorescence (AID 1096); details: NOTCH3 binding, 635 nm fluorescence, higher = more signal
[20] = small-molecule microarray binders of probe aEGFR, primary screen, biochemical, biotinylated probe, 635/667 nm fluorescence (AID 1097); details: higher = more signal;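 note: probe is a biotinylated anti-EGFR antibody binding compounds printed on slides; score combines fluorescence near 667 nm and signal to noise of each spot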

Chain of Torsin-1A-interacting protein 2 (Homo sapiens) (Q8NFQ8 whole entry, looked up): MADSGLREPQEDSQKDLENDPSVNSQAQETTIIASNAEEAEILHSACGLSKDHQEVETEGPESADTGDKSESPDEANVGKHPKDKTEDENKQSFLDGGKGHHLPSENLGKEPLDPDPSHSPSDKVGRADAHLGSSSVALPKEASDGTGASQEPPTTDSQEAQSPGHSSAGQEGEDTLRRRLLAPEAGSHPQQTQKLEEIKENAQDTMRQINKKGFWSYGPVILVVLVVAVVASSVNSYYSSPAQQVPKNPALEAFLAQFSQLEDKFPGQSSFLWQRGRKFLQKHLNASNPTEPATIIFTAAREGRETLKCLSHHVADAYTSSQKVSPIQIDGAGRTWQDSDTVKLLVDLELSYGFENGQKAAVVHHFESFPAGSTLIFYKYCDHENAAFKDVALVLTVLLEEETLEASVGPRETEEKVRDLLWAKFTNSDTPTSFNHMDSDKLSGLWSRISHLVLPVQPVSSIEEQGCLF
Chain of Neurogenic locus notch homolog protein 2 (Homo sapiens) (Q04721 whole entry, looked up, canonical isoform): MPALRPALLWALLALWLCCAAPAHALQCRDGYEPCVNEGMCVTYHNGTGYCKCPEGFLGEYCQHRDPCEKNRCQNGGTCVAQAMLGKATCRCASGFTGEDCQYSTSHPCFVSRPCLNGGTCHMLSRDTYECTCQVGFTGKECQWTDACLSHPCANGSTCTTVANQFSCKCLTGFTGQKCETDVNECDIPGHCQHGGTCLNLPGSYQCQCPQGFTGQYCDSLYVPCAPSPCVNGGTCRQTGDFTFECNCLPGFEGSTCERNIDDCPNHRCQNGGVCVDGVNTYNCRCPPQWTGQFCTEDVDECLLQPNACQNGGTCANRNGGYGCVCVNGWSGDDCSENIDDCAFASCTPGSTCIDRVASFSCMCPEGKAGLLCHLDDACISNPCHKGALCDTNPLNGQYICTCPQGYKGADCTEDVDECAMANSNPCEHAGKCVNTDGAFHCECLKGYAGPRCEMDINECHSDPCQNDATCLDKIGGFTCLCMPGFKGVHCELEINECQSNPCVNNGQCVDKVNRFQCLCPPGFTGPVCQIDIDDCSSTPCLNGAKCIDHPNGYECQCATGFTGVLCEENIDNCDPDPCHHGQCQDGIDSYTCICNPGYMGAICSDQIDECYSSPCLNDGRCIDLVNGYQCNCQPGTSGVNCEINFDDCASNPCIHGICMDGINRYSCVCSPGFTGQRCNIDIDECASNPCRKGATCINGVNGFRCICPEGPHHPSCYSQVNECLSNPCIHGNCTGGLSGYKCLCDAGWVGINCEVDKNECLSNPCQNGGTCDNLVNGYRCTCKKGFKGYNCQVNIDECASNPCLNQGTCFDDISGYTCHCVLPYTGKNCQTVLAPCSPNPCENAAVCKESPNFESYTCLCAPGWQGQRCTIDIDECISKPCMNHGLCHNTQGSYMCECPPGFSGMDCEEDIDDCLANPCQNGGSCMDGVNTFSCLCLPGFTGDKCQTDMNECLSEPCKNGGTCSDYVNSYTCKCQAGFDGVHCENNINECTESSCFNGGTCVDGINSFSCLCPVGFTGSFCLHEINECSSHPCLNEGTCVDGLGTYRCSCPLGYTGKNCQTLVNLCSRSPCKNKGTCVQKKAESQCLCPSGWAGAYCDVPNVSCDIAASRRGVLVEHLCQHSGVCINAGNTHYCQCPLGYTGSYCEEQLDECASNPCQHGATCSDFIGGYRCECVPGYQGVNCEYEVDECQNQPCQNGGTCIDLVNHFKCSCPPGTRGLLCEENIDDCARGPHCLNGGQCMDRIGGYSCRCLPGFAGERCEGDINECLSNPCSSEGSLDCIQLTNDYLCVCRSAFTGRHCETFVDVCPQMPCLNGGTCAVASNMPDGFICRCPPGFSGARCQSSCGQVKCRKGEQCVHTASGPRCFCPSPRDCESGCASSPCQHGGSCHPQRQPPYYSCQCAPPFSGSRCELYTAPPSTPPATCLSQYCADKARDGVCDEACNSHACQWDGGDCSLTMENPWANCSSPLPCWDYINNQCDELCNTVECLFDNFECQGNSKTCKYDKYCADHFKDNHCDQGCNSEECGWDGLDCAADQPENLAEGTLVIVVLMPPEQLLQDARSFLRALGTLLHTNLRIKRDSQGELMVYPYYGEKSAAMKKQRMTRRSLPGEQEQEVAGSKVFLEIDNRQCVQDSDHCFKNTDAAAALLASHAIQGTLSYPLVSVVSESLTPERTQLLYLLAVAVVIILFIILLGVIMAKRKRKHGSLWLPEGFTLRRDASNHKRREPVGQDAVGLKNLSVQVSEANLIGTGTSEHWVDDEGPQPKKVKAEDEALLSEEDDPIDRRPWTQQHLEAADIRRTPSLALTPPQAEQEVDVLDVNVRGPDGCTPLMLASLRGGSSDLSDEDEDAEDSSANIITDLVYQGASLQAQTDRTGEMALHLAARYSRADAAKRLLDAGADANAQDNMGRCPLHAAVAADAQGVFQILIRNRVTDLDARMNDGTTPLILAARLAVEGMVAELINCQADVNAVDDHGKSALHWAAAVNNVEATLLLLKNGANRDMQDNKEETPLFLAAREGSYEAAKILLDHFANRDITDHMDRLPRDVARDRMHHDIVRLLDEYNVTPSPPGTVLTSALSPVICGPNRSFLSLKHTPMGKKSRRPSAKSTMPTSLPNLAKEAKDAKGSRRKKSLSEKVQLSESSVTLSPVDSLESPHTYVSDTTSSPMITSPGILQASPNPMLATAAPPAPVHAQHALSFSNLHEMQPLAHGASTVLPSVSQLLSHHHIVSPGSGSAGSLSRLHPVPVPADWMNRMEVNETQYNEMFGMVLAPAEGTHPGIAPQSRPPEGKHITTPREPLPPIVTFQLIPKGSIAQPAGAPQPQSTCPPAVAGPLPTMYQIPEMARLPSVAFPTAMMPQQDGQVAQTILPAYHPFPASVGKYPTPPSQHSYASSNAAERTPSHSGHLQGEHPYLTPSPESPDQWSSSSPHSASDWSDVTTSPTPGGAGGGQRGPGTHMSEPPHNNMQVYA
Chain of Pro-neuregulin-1, membrane-bound isoform (Homo sapiens) (Q02297 whole entry, looked up, the tested form may be a part, canonical isoform): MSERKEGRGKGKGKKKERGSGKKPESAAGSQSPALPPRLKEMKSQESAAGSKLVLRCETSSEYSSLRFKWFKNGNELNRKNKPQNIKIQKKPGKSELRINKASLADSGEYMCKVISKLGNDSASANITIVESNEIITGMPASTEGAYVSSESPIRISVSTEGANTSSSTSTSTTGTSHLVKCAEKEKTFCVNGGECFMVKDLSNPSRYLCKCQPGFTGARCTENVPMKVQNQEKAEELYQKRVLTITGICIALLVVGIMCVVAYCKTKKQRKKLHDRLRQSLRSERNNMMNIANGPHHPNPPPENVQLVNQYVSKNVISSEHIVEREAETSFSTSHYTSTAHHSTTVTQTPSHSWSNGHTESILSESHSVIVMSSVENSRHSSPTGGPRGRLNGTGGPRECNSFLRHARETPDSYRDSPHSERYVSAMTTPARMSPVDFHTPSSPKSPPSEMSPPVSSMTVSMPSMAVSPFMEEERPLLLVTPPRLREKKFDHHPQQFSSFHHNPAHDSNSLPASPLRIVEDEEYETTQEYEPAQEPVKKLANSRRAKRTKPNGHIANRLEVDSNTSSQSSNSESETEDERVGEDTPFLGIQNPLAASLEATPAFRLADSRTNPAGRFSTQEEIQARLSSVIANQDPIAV

| Structure (SMILES) | composite z-score [1] | composite z-score [2] | composite z-score [3] | composite z-score [4] | composite z-score [5] | composite z-score [6] | composite z-score [7] | z-score [8] | composite z-score [9] | composite z-score [10] | composite z-score [11] | z-score [12] | z-score [13] | z-score [14] | composite z-score [15] | z-score [16] | composite z-score [17] | composite z-score [18] | composite z-score [19] | composite z-score [20] |
| --- | --- | --- | --- | --- | --- | --- | --- | --- | --- | --- | --- | --- | --- | --- | --- | --- | --- | --- | --- | --- |
| CO[C@H]1COC(=O)[C@@H]2CCCN2C(=O)CC=C[C@@H](C)[C@H](OC)COC(=O)[C@@H](OCc2ccccc2)C=C[C@@H]1C | -0.466 | 1.29 | -0.175 | -0.477 | -0.624 | -0.233 | 0.269 | -0.0576 (inactive) | 0.317 | 0.176 | 1.3 | 0.14 (inactive) | -0.826 (inactive) | 0.087 (inactive) | -1.13 | 0.279 (inactive) | -0.155 | 1.08 | -0.203 | 0.0564 |
| COC(=O)CC=C[C@@H](C)[C@@H](C=NO[C@H](C)c1cn([C@@H]2COC[C@H]2O)nn1)NS(=O)(=O)c1ccc(C)cc1 | -0.279 | 0.612 | -0.0027 | 0.575 | 0.283 | 0.0806 | 0.928 | -1.24 (inactive) | 0.374 | -0.166 | 0.274 | 0.412 (inactive) | 0.144 (inactive) | -0.173 (inactive) | -0.0305 | 0.554 (inactive) | 0.0428 | 0.492 | 0.223 | 0.0049 |
| CC(CCN1CCCCc2nc(C)c(C)cc21)=NO[C@H](C)c1cn([C@H](CO)Cc2ccccc2)nn1 | -0.476 | 0.736 | -0.0894 | 0.205 | -0.248 | -0.0339 | 0.362 | 2.09 (inactive) | 0.627 | -0.0237 | 1.1 | -0.585 (inactive) | 0.446 (inactive) | -0.382 (inactive) | 0.592 | -0.425 (inactive) | 0.0345 | 0.196 | 0.108 | -0.026 |
| C=COC[C@@H]1CN2[C@@H](CC[C@@H](C)[C@@H]2c2ccc(Br)cc2)C(=O)O1 | -0.154 | 0.436 | -0.158 | -0.134 | -0.898 | -0.0605 | 0.673 | 0.151 (inactive) | -0.171 | 0.643 | 0.217 | -0.872 (inactive) | -17.1 (active) | -0.61 (inactive) | 0.0749 | -0.756 (inactive) | -0.0769 | -0.0482 | -0.906 | -0.267 |
| COc1ccc(O[C@H]2C=C[C@@H](c3ccccc3)O[C@@H]2CON=C(C)CCN2CCc3nc(-c4ccccc4)c(-c4ccccc4)cc3C2)cc1 | -0.311 | 0.183 | -0.0909 | -0.631 | -0.167 | 0.617 | -0.0088 | 0.282 (inactive) | 0.371 | 0.136 | 0.307 | 0.549 (inactive) | -0.513 (inactive) | -2.92 (inactive) | 0.607 | 0.669 (inactive) | -0.148 | 0.111 | -0.183 | -0.133 |

Source: PubChem BioAssay
